# Measurements as given in PubChem BioAssay AID504373 (National Center for Advancing Translational Sciences (NCATS), 2011).
# Values joined by “and” are separate entries in the source; they are usually repeats but may differ in a detail not shown here. Equal entries are not always repeated. Results filed as inconclusive are left out. Some structures have more than one record in an assay (separate samples or runs), and their calls can disagree. Active and inactive are the calls of the source.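 How the source made its calls: active means fewer circulating green fluorescent tagged thrombocytes in treated fish, with no visible harm to the embryos; inconclusive means compound visibly harmful to the embryos; inactive means no drop in circulating tagged thrombocytes.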
# Assay: qHTS Assay for Compounds Blocking the Interaction Between CBF-beta and RUNX1 for the Treatment of Acute Myeloid Leukemia: Zebrafish assay for Hematopoiesis, SAR for Probe
# Conditions: GFP-cd41 zebrafish embryos, microscopy, 5 days, at 10 uM, stronger effect = lower value
# Text: NIH Chemical Genomics Center [NCGC] NIH Molecular Libraries Probe Production centers Network [MLPCN] MLPCN Grant: X01MH083259-01 Assay Submitter (PI): Paul Liu NCGC Assay Overview: Core Binding Factor (CBF) abnormalities are associated with 20-25% of all acute myeloid leukemias (AML), of which 5-10% are further sub classified as acute myelomonocytic leukemia with eosinophilia, also known as M4Eo in the FAB classification scheme. This subtype of leukemia is usually associated with chromosome 16 inversion (p13:q22). Chromosome 16 inversion results in formation of the fusion oncogene CBFB-MYH11, which encodes the fusion protein CBF-beta-SMMHC. […] It has been hypothesized that the interference of CBF-beta and RUNX1 binding could have therapeutic implications for patients with CBF mediated leukemias. We developed a CBF-beta and RUNX1 binding assay in AlphaScreenTM format and optimized it for high throughput screening to search for inhibitors. The goal of this project is to screen MLPCN's compound collection (MLSMR) for identifying the inhibitors of the interaction between CBF-beta and RUNX1 proteins as research probes. If these probes work well in the animal models, the ultimate goal of this project is to development a new drug treatment for this disease. […] These fish contain a genomic modulation where GFP has been fused to cd41, a marker for thrombocytes, and thus circulating thrombocytes can be easily imaged in anesthetized fish.
# Assay protocol: GFP-cd41 zebrafish were kindly provided by the Liu lab. Zebrafish embryos were incubated with compound (<0.1% DMSO final) at 48 hours post fertilization, for 5 days. Embryos were manually scored under a microscope with GFP illumination for circulating GFP-tagged thrombocytes. Keywords: MLSMR, MLPCN, NIH Roadmap, qHTS, NCGC, Core binding factor, CBF, CBF-beta, Acute myeloid leukemia
row,SMILES,fish with circulating GFP thrombocytes
1,CN(C)CC(=O)Nc1ccc(Cl)cc1C(=O)c1ccc[nH]1,70%
2,NCCCC(=O)Nc1ccc(Cl)cc1C(=O)c1ccc[nH]1,93.3%

# Same assay, conditions: GFP-cd41 zebrafish embryos, microscopy, 5 days, at 25 µM, stronger effect = lower value
row,SMILES,fish with circulating GFP thrombocytes
1,NC(=O)C[C@H](N)C(=O)Nc1ccc(Cl)cc1C(=O)c1ccc[nH]1,100% (inactive)
2,CC(C)[C@H](N)C(=O)Nc1ccc(Cl)cc1C(=O)c1ccc[nH]1,100% (inactive)
3,CNCC(=O)Nc1ccc(Cl)cc1C(=O)c1ccc[nH]1,100% (inactive)
4,CN(C)CC(=O)Nc1ccc(Cl)cc1C(=O)c1ccc[nH]1,59.4% (active)
5,O=C(c1ccc[nH]1)c1cc(Cl)ccc1NC(=O)[C@@H]1CCCN1,100% (inactive)
6,CC(C)(N)C(=O)Nc1ccc(Cl)cc1C(=O)c1ccc[nH]1,100% (inactive)
7,NCCCC[C@H](N)C(=O)Nc1ccc(Cl)cc1C(=O)c1ccc[nH]1,100% (inactive)
8,CNCc1nc(-c2ccc[nH]2)c2cc(Cl)ccc2n1,100% (inactive)
9,NCCC(=O)Nc1ccc(Cl)cc1C(=O)c1ccc[nH]1,100% (inactive)
10,CC(=O)Nc1ccc(Cl)cc1C(=O)c1ccc[nH]1,70.8% (active) and 100% (inactive)
11,NC(N)=NCCC[C@H](N)C(=O)Nc1ccc(Cl)cc1C(=O)c1ccc[nH]1,100% (inactive)
12,NCC(=O)Nc1ccc(Cl)cc1C(=O)c1ccc[nH]1,100% (inactive)
13,N[C@@H](CCC(=O)O)C(=O)Nc1ccc(Cl)cc1C(=O)c1ccc[nH]1,100% (inactive)
14,N[C@H](C(=O)Nc1ccc(Cl)cc1C(=O)c1ccc[nH]1)c1ccccc1,100% (inactive)
15,Nc1ccc(Cl)cc1C(=O)c1ccc[nH]1,83.3% (active)
16,C[C@@H](N)C(=O)Nc1ccc(Cl)cc1C(=O)c1ccc[nH]1,100% (inactive)
17,N[C@H](Cc1ccccc1)C(=O)Nc1ccc(Cl)cc1C(=O)c1ccc[nH]1,100% (inactive)
18,CCC(=O)Nc1ccc(Cl)cc1C(=O)c1ccc[nH]1,100% (inactive)
19,NCCCC(=O)Nc1ccc(Cl)cc1C(=O)c1ccc[nH]1,100% (inactive)
20,N[C@@H](Cc1ccccc1)C(=O)Nc1ccc(Cl)cc1C(=O)c1ccc[nH]1,100% (inactive)
21,N[C@@H](CC(=O)O)C(=O)Nc1ccc(Cl)cc1C(=O)c1ccc[nH]1,100% (inactive)
22,C[C@H](N)C(=O)Nc1ccc(Cl)cc1C(=O)c1ccc[nH]1,100% (inactive)

# Same assay, conditions: GFP-cd41 zebrafish embryos, microscopy, 5 days, at 50 uM, stronger effect = lower value
row,SMILES,fish with circulating GFP thrombocytes
1,CC(=O)Nc1ccc(Cl)cc1C(=O)c1ccc[nH]1,66.7%
2,Nc1ccc(Cl)cc1C(=O)c1ccc[nH]1,70.8%
